For 94 compounds, inhibition results are on record in PubChem BioAssay AID449762 (Southern Research Specialized Biocontainment Screening …, 2010).

Screen size: about 330,000 compounds; about 1,900 (0.58%) were called active. Inconclusive results (about 4%) are left out. No stated cut-off is given here; in the data, inconclusive means inhibition above about 70% without an active follow-up result; inactive means below that. The list is a sample of the results. Measured potencies and affinities stand elsewhere. Where a SMILES comes first, the peptide text is derived from it. [ ]: non-standard residue; d: D form. The star is where a group is joined. ξ: configuration not given here. Cbz = O=C(OCc1ccccc1)*; ξS = NC(CO)C(=O)O

A short description of this assay: M. tuberculosis growth inhibition, HTS (AID 449762).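 Further: bacterial growth assessed after seven days of incubation.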 To be noted: M. tuberculosis H37Rv growth inhibition, 7H9 media; at 25 µM; active compounds read high.
A word on the inhibition: it is the drop in the measured response relative to a control, in per cent. `COc1ccc(S(=O)(=O)N2CCN(CC(=O)Nc3ccccc3Cl)CC2)cc1`: the inhibition was -4.47% (inactive).
Next, `CN(C)C1(CNC(=O)Nc2ccccc2)CCCCC1`: 3.43% (inactive); `CN(C)C1(CNC(=O)c2ccc(NS(=O)(=O)c3ccc(Cl)c(Cl)c3)cc2)CCCCC1`: -3.67% (inactive); `CCc1cc2c(=O)n(CC(=O)NCCc3ccc(OC)c(OC)c3)cnc2s1`: -7.38% (inactive).
On to `CCN(CC)C(=O)CN(c1cccc(Br)c1)S(C)(=O)=O`, for which the inhibition is -7.74% (inactive).
For the compound `COC(C/C=C/[C@H](O)[C@@H](C)OCc1ccccc1)OC`, the inhibition was -3.21% (inactive).
As for `O=C(C1=C[C@H](c2csc3ccccc23)C[C@H](OCc2ccc(CO)cc2)O1)N1CCN(Cc2ccc3c(c2)OCO3)CC1`, the inhibition was 21.8% (inactive).
Next, `O=C(C1=C[C@H](c2csc3ccccc23)C[C@H](OCCCCO)O1)N1CCN(Cc2ccc3c(c2)OCO3)CC1`: 59.9% (inactive).
The same measure for `Cc1ccc(/C=C/C(=O)O)cc1S(=O)(=O)N1CCc2ccccc21`: -1.47% (inactive).
With `C/C(=N\NC(=O)c1sccc1C)c1cccnc1`, the inhibition was -1.12% (inactive).
For `CCN1CC(CN(C)Cc2nc(COc3ccccc3)no2)CC1=O` (centres undefined), the inhibition was 2.85% (inactive).
For the compound `C[C@@H](NCCc1ccc(O)cc1)[C@@H](O)c1ccc(O)cc1`, the inhibition is -1.64% (inactive).
`C[C@H](NCCc1ccc(O)cc1)[C@H](O)c1ccc(O)cc1`: the inhibition is 1.5% (inactive).
As to `CCCCNC(=O)c1c(CSc2ccc(Cl)cc2)noc1C(=O)NCc1ccccc1`, the inhibition was 8.53% (inactive).
`CC(C)(C)c1[nH]nc2c1C(Cc1ccccc1)C(C#N)=C(N)O2` (centres undefined): the inhibition was -0.95% (inactive).
Next, `COc1ccccc1Nc1ccc(C(=O)NC2CCCCC2)cn1`: -2.47% (inactive).
Next, `C/C(CC(=O)NC(C)(C)C)=N\NC(=O)COc1ccc(C)cc1Br`: 2.95% (inactive).
For the compound `C/C(=N\NC(=O)COc1ccc(C)cc1[N+](=O)[O-])c1cccs1`, the inhibition was 2.03% (inactive).
`Cc1ccsc1C(=O)OCC(=O)NCc1ccccc1`: the inhibition was -4.47% (inactive).
In the case of `COc1cccc(/C=C2\SC(=S)N(CCCC(=O)NC3=NCCS3)C2=O)c1`, the inhibition was 2.44% (inactive).
Consider `Cc1cc(C=C2C(=O)N(C)C(=S)N(C)C2=O)c(C)n1C1CCCCC1`, for which the inhibition is -5.32% (inactive).
As for `Cc1cc(C=C2C(=O)N(C)C(=S)N(C)C2=O)c(C)n1C1CCCC1`, the inhibition was 64.7% (inactive).
For the compound `CCOC(=O)C1CCN(S(=O)(=O)c2ccc(-c3cc(C(F)(F)F)n(C)n3)s2)CC1`, the inhibition is -4.16% (inactive).
With `Cc1cnc(C(=O)Nc2cccc3ncccc23)cn1`, the inhibition was -2.6% (inactive).
Turning to `Cc1c(C)c(C)c(CO/N=C/c2cccs2)c(C)c1C`, the inhibition was -0.39% (inactive).
Take `COc1cc(NCCCCCCCN)c2ncccc2c1`: the inhibition was 7.02% (inactive).
The same measure for `COc1cc(NC(C)CCCN)c2ncccc2c1Oc1ccccc1` (centres undefined): -3.95% (inactive); for `CCCCC(=O)Nc1cccc(-c2nn3c(C)nnc3s2)c1`: 8.49% (inactive).
Take `Cc1cc(/C=C2/C(=O)NN(c3ccccc3)C2=O)c(C)n1-c1ccc(O)cc1`: the inhibition is 5.28% (inactive).
Regarding `O=C1NN(c2cccc(Br)c2)C(=O)/C1=C\c1ccc(O)cc1`, the inhibition is 1.89% (inactive).
On to `CN(CC1COc2ccccc2O1)C(=S)NC1CCCCC1` (centres undefined), for which the inhibition was -4.56% (inactive).
The same measure for `Cc1c(Cl)c([N+](=O)[O-])nn1Cc1ccc(C(=O)N/N=C\c2ccccn2)o1`: 0.01% (inactive); for `COc1cc(/C=N\NC(=O)c2ccc(Cn3nc([N+](=O)[O-])c(Cl)c3C)o2)ccc1O`: -5.71% (inactive).
In the case of `Cc1nn(Cc2ccc(C(=O)NN)o2)c(C)c1Cl`, the inhibition was -6.65% (inactive).
Regarding `Cc1ccc(CNC(=O)c2ccc(Cn3nc(C)c(Cl)c3C)o2)cc1`, the inhibition is -10.1% (inactive).
With `COc1ccc(NC(=O)C(C)N(C)Cc2ccc3ccccc3c2)cc1` (centres undefined), the inhibition was 0.65% (inactive).
For the compound `NC(N)=NCCCC(NC(=O)c1ccccc1)C(=O)Nc1ccc2ccccc2c1` (centres undefined), the inhibition was 69.1% (inactive).
For `O=C(CSc1ccc2nnc(-c3ccc(F)cc3)n2n1)NCc1ccco1`, the inhibition is -4.01% (inactive).
`CC1(C)C([N+](=O)[O-])C(c2ccc(Cl)cc2)NC(c2ccc(Cl)cc2)C1[N+](=O)[O-]` (centres undefined): the inhibition was 61.2% (inactive).
Turning to `CCOc1ccc(NC(=O)CSc2ccc3nnc(-c4cccnc4)n3n2)cc1`, the inhibition is -11.5% (inactive).
With `CCN(CC)C(=S)Nc1ccc(Cl)c(Cl)c1`, the inhibition is 7.74% (inactive).
On to `O=C(Cc1ccccc1)NNC(=O)Nc1ccc(Cl)c(Cl)c1`, for which the inhibition is 9.99% (inactive).
Next, `Cc1ccc2nc(CSc3nnc(-c4ccncc4)n3C)cc(=O)n2c1`: -4.97% (inactive).
Next, `CCc1nc(SCc2nnc(-c3ccc(C)cc3)o2)c2c(C)c(C)sc2n1`: -15.8% (inactive).
The same measure for `O=C1NCC(c2ccccc2)C1C(=O)N/N=C/c1ccc(Cl)s1` (centres undefined): -0.33% (inactive); for `O=C1NCC(c2ccccc2)C1C(=O)N/N=C\c1ccc(-c2cccc(Cl)c2Cl)o1` (centres undefined): 24.5% (inactive); for `COCCNC(=O)C1CC2Cn3c(nc4cc(Cl)c(Cl)cc43)C2N1C` (centres undefined): 2.07% (inactive).
Turning to `O=C(NCC1CCCO1)c1cc([N+](=O)[O-])ccc1N1CCC(Cc2ccccc2)CC1` (centres undefined), the inhibition was 32.2% (inactive).
Next, `CCOC(=O)CNC(=O)C(CO)NC(=O)OCc1ccccc1` (centres undefined) (Cbz-[ξS]-Gly-OEt): 5.25% (inactive); `CCNC(=O)C(Cc1ccccc1)NC(=O)OCc1ccccc1` (centres undefined): -4.3% (inactive); `COc1cc(OC)cc(C(=O)N[C@H](C(=O)Nc2ccc(NC(C)=O)cc2)C(C)C)c1`: -0.98% (inactive).
As to `O=c1c(Cc2ccccc2)c(O)ccn1Cc1ccc2c(c1)OCO2`, the inhibition was 3.04% (inactive).
Next, `O=C(Nc1cc(=O)[nH]c2nc(-c3ccccc3)nn12)c1ccc(Cl)cc1`: -2.49% (inactive); `O=C(Nc1cc(=O)[nH]c2ncnn12)c1ccco1`: -17.4% (inactive).
For the compound `COCCN(C(=O)COC(=O)/C=C/c1ccc(C)o1)c1c(N)n(Cc2ccccc2)c(=O)[nH]c1=O`, the inhibition is -11.7% (inactive).
In the case of `COc1cccc2c1OCC(C(=O)O)C2` (centres undefined), the inhibition was -0.01% (inactive).
The same measure for `COc1ccccc1N1CCN(C(=O)C2CC=CCC2C(=O)O)CC1` (centres undefined): -1.32% (inactive); for `Cc1ccc(C)c(NNC(=O)C(=O)NNc2cc(C)ccc2C)c1`: 52.8% (inactive); for `Cc1ccc(C)c(NC(=S)N(C)C)c1`: 1.85% (inactive).
Consider `O=C(Nc1cccc(S(=O)(=O)N2CCCCC2)c1)c1ccc2ncsc2c1`, for which the inhibition was -3.33% (inactive).
Next, `CC(=O)c1cccc(NC(=O)c2ccc(S(=O)(=O)N3CCCCC3)cc2)c1`: -2.95% (inactive).
Turning to `COc1ccc(N(C(=O)Cn2cnc3ccccc32)C(C(=O)NC2CCCCC2)c2ccccc2)cc1` (centres undefined), the inhibition is 0.85% (inactive).
Next, `COc1ccc(NS(=O)(=O)c2cccc(NC(=O)CNC(C)=O)c2)cc1`: 3.07% (inactive).
Regarding `Cc1ccc(C(O)c2nc3ccccc3n2C)cc1` (centres undefined), the inhibition is 6.67% (inactive).
Turning to `CN1C(=O)Cn2c1nc1ccccc12`, the inhibition is 6.02% (inactive).
As for `Cc1cccc(C)c1NC(=S)N(CCN(C)C)C(C)c1ccccn1` (centres undefined), the inhibition is -5.58% (inactive).
Turning to `CN(Cc1cccs1)C(=O)CCc1c[nH]c2ccccc12`, the inhibition was 4.68% (inactive).
Next, `COC(=O)c1ccc(CSc2nc(C(F)F)cc(C)c2C#N)o1`: -2.24% (inactive); `COC(=O)c1ccc(CSc2ncnc3ccccc23)o1`: -4.26% (inactive); `O=C(NNc1ncnc2ccccc12)c1cccc(Cl)c1`: -0.01% (inactive).
For the compound `CN(Cc1cccc(F)c1)C(=O)c1cccc(S(=O)(=O)N2CCN(Cc3ccccc3)CC2)c1`, the inhibition was -18.2% (inactive).
Consider `Cc1ccc(CNC(=O)c2ccc(NC(=O)C3=CSCCO3)cc2)cc1`, for which the inhibition was -1.39% (inactive).
As for `O=C(Nc1ccc(C(=O)NCc2ccc(F)cc2)cc1)C1=CSCCO1`, the inhibition is -4.67% (inactive).
Take `Cc1nc(-c2ccccc2)sc1C1(C)CC(c2ccc(C#N)cc2)=NO1` (centres undefined): the inhibition is -2.7% (inactive).
Regarding `Cc1nc(-c2ccc(Cl)cc2)sc1C1(C)CC(c2ccc(Cl)cc2)=NO1` (centres undefined), the inhibition is 0.85% (inactive).
As to `c1ccc(-c2cc3ccccc3cn2)cc1`, the inhibition was 12.7% (inactive).
Next, `Cc1cnc(NC2=NCCC2)s1`: 4.98% (inactive); `CCCNC(=O)c1ccc(COc2ccc(C(C)(C)C)cc2)o1`: 1.87% (inactive); `COc1ccccc1NC(=O)c1nn(-c2ccccc2)ccc1=O`: 5.5% (inactive).
The same measure for `CN(CC(=O)NC(=O)NCc1ccco1)Cc1nc2ccccc2c(=O)[nH]1`: -5.09% (inactive); for `O=C(OC(C(=O)NCc1ccc2c(c1)OCO2)c1ccccc1F)c1ccco1` (centres undefined): 2.01% (inactive); for `C/C(CC(=O)Nc1ccc2c(c1)OCCO2)=N\NC(=O)c1ccccc1Cl`: 5.1% (inactive).
The same measure for `COc1ccccc1C(=O)N/N=C(\C)CC(=O)Nc1ccc2c(c1)OCCO2`: 1.17% (inactive).
Take `CC(C)(C)c1ccc(C(=O)NCCCNC(=O)c2ccccn2)cc1`: the inhibition was 8.46% (inactive).
Regarding `COC(=O)c1c(NC(=O)CCC(=O)O)sc2c1CCCCC2`, the inhibition was 19.9% (inactive).
Next, `Nc1nc(Nc2ccccc2)nc(NC2CCCCC2)c1[N+](=O)[O-]`: 29.1% (inactive); `COc1ccc(OC)c(Nc2nc(N)c([N+](=O)[O-])c(NC3CCCCC3)n2)c1`: -3.37% (inactive); `COc1ccc(OC)c(S(=O)(=O)N2CCN(C(=O)CCc3ccccc3)CC2)c1`: -9.07% (inactive).
In the case of `Cc1cccc(C(=O)O/N=C2/CC3CCC2(C)C3(C)C)c1` (centres undefined), the inhibition was 5.89% (inactive).
With `CC12CCC(C/C1=N\N=C1\NC(=O)/C(=C\c3cccc(Br)c3)S1)C2(C)C` (centres undefined), the inhibition was 21.6% (inactive).
As for `COc1ccc(CC(=O)O/N=C(\N)Cc2ccc(OC)c(OC)c2)cc1`, the inhibition is 2.93% (inactive).
Turning to `O=C1c2ccccc2CN1C(CO)Cc1ccccc1` (centres undefined), the inhibition was -7.4% (inactive).
Regarding `COCCNC(=S)N/N=C(\C)CCc1ccc2c(c1)OCO2`, the inhibition is 8.49% (inactive).
As to `C/C(CCc1ccc2c(c1)OCO2)=N\NC(=O)c1ccccc1`, the inhibition is 1.21% (inactive).
